Assay results published in PubChem BioAssay.
Activity calls are given as the source filed them.

Experiment: budding yeast growth modifiers under rapamycin – strain BY4716, OD600, 96 h, primary screen (AID 1091); further: test concentration not given here
Conditions: S. cerevisiae BY4716 + rapamycin, higher = more signal, called active from +8 up or from −8 down

Row | Compound | z-score
1 | COCC(=C=CC[C@@H](O)c1ccccc1OCCO)C[C@@H](O)c1ccccn1 | -0.856 (inactive)
2 | COc1ccc([Si](C)(C)[C@H]2[C@H](CCO)O[C@@]3(C(=O)N(Cc4cccc(N5CCOC5=O)c4)c4ccccc43)[C@@H]2C)cc1 | 34 (active)
3 | COC(=O)C(CC#Cc1ccc2c(c1)[C@]1(C(=O)N2)[C@H](C(=O)N2CCc3cc(OC)c(OC)cc3C2)[C@H]2C(=O)O[C@H](c3ccccc3)[C@H](c3ccccc3)N2[C@@H]1c1ccc(O)cc1)C(=O)OC | 2.62 (inactive)
4 | COc1ccc([Si](C)(C)[C@H]2[C@H](CCn3cc(CCO)nn3)O[C@@]3(C(=O)N(Cc4cccc(N5C(=O)c6cccc7cccc5c67)c4)c4ccccc43)[C@@H]2C)cc1 | 27.7 (active)
5 | C[C@H]1ON(c2ccccc2)[C@@H](c2ccccc2)[C@@H]1C(=O)N1C(=O)OC[C@@H]1c1ccccc1 | -0.299 (inactive)
6 | COc1ccc(C#Cc2ccc3c(c2)[C@]2(C(=O)N3)[C@H](C(=O)O)[C@H]3C(=O)O[C@H](c4ccccc4)[C@H](c4ccccc4)N3[C@@H]2c2ccc(OCCO)cc2)cc1 | 1.08 (inactive)
7 | C=CCC(OC(C)=O)[C@@H]1[C@@H](N(Cc2ccc(-c3ccccc3)cc2)C(=O)Cc2ccc(OC)cc2)c2cc(OCCCO)ccc2N1C(=O)c1ccc(-c2ccccc2)cc1 (stereo not given in full) | -0.542 (inactive)
8 | Cc1ccc(S[C@]2(C(=O)NCC(C)C)CC(=O)N(C3CCCCC3)[C@@H]2c2ccc(CO)cc2I)cc1 | -0.0866 (inactive)
9 | COC(=O)C(CC#Cc1ccc2c(c1)[C@]1(C(=O)N2)[C@H](c2ccc(OCCO)cc2)N2[C@H](c3ccccc3)[C@H](c3ccccc3)OC(=O)[C@H]2[C@@H]1C(=O)O)C(=O)OC | -0.881 (inactive)
10 | [N-]=[N+]=NCc1ccccc1C[C@@]1(C(=O)NCCN2CCOCC2)N=C(c2ccc(OCCCO)cc2)O[C@@H]1c1ccccc1CN=[N+]=[N-] | 2.01 (inactive)
11 | C[C@]12C(=O)N(CCCO)[C@@H]3C(=O)N(c4ccc(Cl)cc4)CC=CC31O[C@@H]1/C=C\CCCOC(=O)C12 (stereo not given in full) | -0.488 (inactive)
12 | CCCCC(O)C1C=CC2C(=O)N(Cc3ccccc3)C(=O)C2N1n1cnnc1 (stereo not given) | -0.335 (inactive)
13 | Cc1ccccc1C(O)C1C=CC2C(=O)N(C)C(=O)C2N1Nc1ccc([N+](=O)[O-])cc1[N+](=O)[O-] (stereo not given) | 0.969 (inactive)
14 | COCCOC(=O)N1C(=O)[C@@]2(c3cc(C#Cc4ccc(OC)cc4)ccc31)[C@H](C(=O)N1CCc3cc(OC)c(OC)cc3C1)[C@H]1C(=O)O[C@H](c3ccccc3)[C@H](c3ccccc3)N1[C@@H]2c1ccc(OCCO)cc1 | 5.75 (inactive)
15 | O=c1c2ccc(Br)cc2nc(-c2ccccc2)n1Cc1cccc(O)c1 | -0.511 (inactive)
16 | Cc1ccc(S[C@]2(C(=O)NCCN3CCOCC3)CC(=O)N(C3Cc4ccccc4C3)[C@@H]2c2ccc(CO)cc2)cc1 | -0.0611 (inactive)
17 | C=CC[C@@]1(C(=O)NCCN2CCOCC2)N=C(c2ccc(OCCCO)cc2)O[C@@H]1c1ccccc1 | 0.33 (inactive)
18 | C[C@H]1NC(=O)C([C@@H](C)OCc2ccccc2)NC(=O)[C@@]23C(=O)N[C@@H](Cc4ccccc4)C2[C@H](C)[C@@]2(C)O[C@H]2C3/C=C/CC/C=C/CNC1=O (stereo not given in full) | 0.261 (inactive)
19 | C/C=C/[C@@H](CCn1cc([C@H](O)c2ccccc2)nn1)[Si](C)(C)c1ccc(OC)cc1 | -0.0906 (inactive)
20 | CCCC=C(CCC)[C@@H](NC(=O)Cc1ccccc1)c1ccc(C(=O)OC)cc1 | 0.762 (inactive)
21 | C=C(COC)/C(=C/C[C@@H](OC(=O)c1ccncc1)c1cccc(OCCO)c1)c1cc(C(=O)OC)ccc1OC | -4.36 (inactive)
22 | COc1cc(NN2C(C(O)c3ccc(I)cc3)C=CC3C(=O)N(C)C(=O)C32)cc(OC)c1OC (stereo not given) | 0.0514 (inactive)
23 | COCCCNC(=O)[C@@]1(Cc2ccccc2CN=[N+]=[N-])N=C(c2ccc(OCCCO)cc2)O[C@H]1c1ccccc1N=[N+]=[N-] | 2.08 (inactive)
24 | O=C(CS)NCCCCCNC(=O)[C@@H]1C[C@@H]2C(=O)N3CCC[C@H]3C(=O)N2[C@@H]1c1ccc(O)cc1 | 0.0036 (inactive)
25 | Cc1cc(C)c(C(O)C2C=CC3C(=O)N(c4ccccc4)C(=O)C3N2Nc2ccc([N+](=O)[O-])cc2)c(C)c1 (stereo not given) | 2.16 (inactive)
